NPR1 activator: GC-A (human) enzyme activation | HEK293 GC-A cells, cGMP TR-FRET, EC30 ANP; 0% at EC30 ANP, 100% saturating ANP | hit rate 0.14% among 370,000 | AID 1671463 | P16066 | activation, % at 10 µM; in the data active = activation above about 40%
Target sequence (P16066 whole entry, looked up): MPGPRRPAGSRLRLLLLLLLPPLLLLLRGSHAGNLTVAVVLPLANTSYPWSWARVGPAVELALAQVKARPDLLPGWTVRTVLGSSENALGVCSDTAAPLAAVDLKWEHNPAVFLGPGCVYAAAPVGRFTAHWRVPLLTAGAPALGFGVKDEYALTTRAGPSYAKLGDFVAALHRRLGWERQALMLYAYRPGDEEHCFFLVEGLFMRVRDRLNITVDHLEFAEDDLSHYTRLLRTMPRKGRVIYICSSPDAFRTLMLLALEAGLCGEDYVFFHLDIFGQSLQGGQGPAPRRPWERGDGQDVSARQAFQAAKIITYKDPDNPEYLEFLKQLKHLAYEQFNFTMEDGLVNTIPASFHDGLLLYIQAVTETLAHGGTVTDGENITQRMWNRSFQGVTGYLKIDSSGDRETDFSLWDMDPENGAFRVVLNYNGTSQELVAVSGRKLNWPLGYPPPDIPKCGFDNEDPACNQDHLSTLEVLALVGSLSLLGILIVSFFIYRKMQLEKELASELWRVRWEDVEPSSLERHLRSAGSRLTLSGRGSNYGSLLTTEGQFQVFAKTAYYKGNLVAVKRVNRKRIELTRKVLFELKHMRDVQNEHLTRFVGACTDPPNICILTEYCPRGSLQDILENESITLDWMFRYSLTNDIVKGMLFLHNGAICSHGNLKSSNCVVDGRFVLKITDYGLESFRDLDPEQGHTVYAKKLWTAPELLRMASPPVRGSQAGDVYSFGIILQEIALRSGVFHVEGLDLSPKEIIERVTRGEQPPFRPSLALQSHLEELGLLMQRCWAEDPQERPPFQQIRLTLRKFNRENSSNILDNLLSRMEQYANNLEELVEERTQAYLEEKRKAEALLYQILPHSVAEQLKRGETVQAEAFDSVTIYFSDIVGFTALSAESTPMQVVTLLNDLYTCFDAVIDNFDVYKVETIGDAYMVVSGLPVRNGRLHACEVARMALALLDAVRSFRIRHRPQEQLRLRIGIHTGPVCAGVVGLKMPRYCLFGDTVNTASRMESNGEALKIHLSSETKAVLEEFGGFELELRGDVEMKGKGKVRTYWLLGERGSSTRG
aDG glyco act: alpha-DG glycosylation activation. Pro5-aDG cells, alpha-DG glycosylation AlphaScreen (IIH6); 0% Pro5, 100% B10-LARGE cell signal. activation, % at 10 µM. hit rate 0.22% among 360,000. AID 624168;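 active = activation of at least 8% versus controls, or a plate z-score of at least 8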;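 note: Pro5 are CHO cells carrying HIG-tagged alpha-DG that lacks glycosylation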
FAS-TE inh: inhibitors of human fatty acid synthase thioesterase domain; P49327; recombinant FAS-TE, OMFH fluorogenic substrate, fluorescence endpoint; inhibition, % at 15 µM; hit rate 0.67% among 360,000; AID 602261;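 active = compounds whose normalised, plate-corrected inhibition of enzyme fluorescence in the single-dose primary screen is 50% or more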;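 note: 0% = DMSO with enzyme and 100% = substrate without enzyme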
GC-B act: GC-B (human) receptor activation; activation, % at 10 µM; HEK293-GC-B cells, CNP EC30, cGMP TR-FRET; 0% at EC30 CNP, 100% saturating CNP; P20594; hit rate 0.11% among 370,000; AID 1920062;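 active = activation at 10 µM reaching about 35% in either raw or pattern-adjusted values, limit read from the data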
aDG conf: alpha-DG glycosylation activation, confirmation. shares compounds with aDG glyco act. Pro5-aDG cells, IIH6 AlphaLISA; scaled to LARGE-overexpressing B10 cells as 100%. activation, % at 10 µM (by protocol). hit rate 17% among 600;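 active = activation of at least 7% in one or more replicates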;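 note: cells exposed to compound for two days before detection; 0% = DMSO-treated Pro5 cells and 100% = DMSO-treated B10-LARGE cells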
Active calls of the source: *; . = not tested or not shown. A selection: hits, their analogues and other compounds. The true share with any hit is near 1.1%.

SMILES	NPR1 activator	aDG glyco act	FAS-TE inh	GC-B act	aDG conf
O=C(NCc1cccc(OC(F)(F)F)c1)c1cccc2c1C(=O)c1ccc(-c3ccc(F)cc3OCc3ccccc3)cc1S2(=O)=O	0.8	-0.5	30.5	2.7	.
COCCCn1c2nc3ccccc3nc2c2c(=O)n(Cc3ccc(Cl)cc3)cnc21	19.1	0.4	17.6	21.6	.
C#CCN1CC(N(C)CCOC(=O)c2ccc([N+](=O)[O-])cc2)CS1(=O)=O (stereo not drawn)	-3.2	.	.	-0.3	.
C/C(=N\NC(=O)c1ccc2c(c1)OCO2)c1ccc2c(c1)OCO2	2.7	0.1	-0.5	7.0	.
O=C(COc1ccc(-c2ccccc2)cc1)NNC(=O)Nc1ccccc1	4.3	16.8*	-2.9	-4.1	0.8
Cc1ccc2ccc3cccnc3c2n1	-0.8	3.6*	-3.5	0.5	4.7*
Cc1cc(NCc2ccccn2)n2ncc(-c3ccc(Cl)cc3)c2n1	-8.4	3.0*	30.1	-10.9	4.6*
CC(C)Oc1ccc(OCCCN2CCCCCC2)cc1	-1.2	5.2*	-5.1	0.1	13.3*
CC(C)COc1ccc(CSCCNC(=S)Nc2ccccc2)cc1	4.3	4.6*	19.0	4.4	4.9*
O=C(NCCO)C1(C(=O)C2CC2)CC(c2ccccn2)=NO1 (stereo not drawn)	0.6	.	.	-2.0	.
Cc1ccc(C=NNC(=O)CSc2nc3sc4c(c3c(=O)n2-c2ccccc2)CCCC4)s1	1.0	.	.	-2.6	.
CC[C@]1(C(=O)OC)[C@H]2C(=O)N(C)C(=O)[C@H]2[C@H]2CN=C(SCc3ccc(C(=O)OC)cc3)N21	3.3	5.9*	-8.5	0.8	0.7
CCCCCN1CCCCC(NC(=O)c2cc(OC)c(OC)c(OC)c2)C1=O (stereo not drawn)	1.0	.	.	-1.9	.
CCOC(=O)N1CCN(C(=O)C[C@H]2C(=O)N(Cc3ccc(OC)cc3)C3=CCCC[C@@]32C(=O)OCC)CC1	-4.0	.	.	-0.1	.
O=C(NCCc1cn2ccccc2n1)c1cc(COc2ccc3ncccc3c2)on1	4.4	10.1*	-3.2	0.5	0.5
CCCCOc1ccc(C(=O)Nc2cccc(C)n2)cc1	-2.8	6.3*	8.9	-3.1	-1.1
O=C(CCN1CCCCC1)c1ccccc1	62.0*	4.7*	-5.8	-9.0	0.5
Cc1c(Cl)c([N+](=O)[O-])nn1CCCC(=O)Nc1cccnc1	-2.5	0.1	-0.7	0.3	.
CCCOc1ccccc1N/C(N)=N/c1nc(C)cc(C)n1	-3.7	0.0	-9.0	-0.1	.
O=C(c1ccc2c(c1)OCO2)N(Cc1cccs1)C1(C(=O)NC2CCCCC2)CCCCC1	-40.3	7.4*	21.7	-14.7	0.0
N#CCC[C@@H]1CC[C@]2(CCCN(C(=O)c3ccc4ccccc4n3)C2)O1	-0.6	.	.	-2.6	.
Cc1ccccc1CNC(=O)C1CCCN(c2ncccn2)C1 (stereo not drawn)	2.3	.	.	0.8	.
Cc1nn(-c2ccccc2)c2sc(C(=O)NCc3ccc4c(c3)OCO4)cc12	4.8	.	.	-2.6	.
CCOC(=O)CSc1ccc2nnc(-c3cccs3)n2n1	-3.4	9.1*	-2.0	-4.7	0.4
Cc1ccc(-c2nnc(SCc3ccc([N+](=O)[O-])cc3)n2-c2ccccc2)cc1	-11.1	.	.	-4.7	.
SMILES	NPR1 activator	aDG glyco act	FAS-TE inh	GC-B act	aDG conf
O=C(COc1ccc(-c2ccccc2)cc1)Nc1cccnc1	9.8	4.6*	10.8	1.9	-0.8
O=C(c1ccc(S(=O)(=O)N2CCCC2)cc1)N1CCC(CN2C(=O)c3cccc4cccc(c34)C2=O)CC1	2.6	-0.3	2.8	-1.3	.
COc1ccccc1NS(=O)(=O)c1ccc(C(=O)NCCCN2CCOCC2)cc1	-0.6	5.0*	-7.7	2.2	0.8
CCn1cc(C(=O)NCc2ccco2)c(=O)c2cc(S(=O)(=O)N3CCc4ccccc4C3)ccc21	-2.9	-0.3	46.9	1.7	.
COc1ccccc1CNC(=O)N1CCC(c2nc3ccc(Cl)cc3[nH]2)CC1	-3.5	.	.	-8.0	.
CN1N=C(N)c2cn(C3OC(COP(=O)(O)O)C(O)C3O)c3ncnc1c23 (stereo not drawn)	2.0	81.7*	-6.0	0.3	22.6*
C=CCNC(=O)c1ccc([N+](=O)[O-])c(Cl)c1	-1.7	0.4	0.5	7.2	.
CN(CC(=O)Nc1cccc(F)c1)C(=O)c1ccc(N2C(=O)c3ccccc3C2=O)cc1	-5.0	5.1*	-2.4	0.3	-1.0
Cc1cc(C)cc(NC(=O)C2CCCN(S(=O)(=O)c3c(C)noc3C)C2)c1 (stereo not drawn)	-1.6	3.1*	3.1	-2.4	0.0
O=C(NCc1ccccc1)[C@H]1CCCN1C(=O)[C@H]1CCCN1C(=O)c1cccc(F)c1	2.3	.	.	2.0	.
CC(OC(=O)c1ccc(Cl)nc1)C(=O)NCc1ccc2c(c1)OCO2 (stereo not drawn)	-3.3	7.2*	-2.9	2.3	-0.9
CCCNS(=O)(=O)c1ccc(OCC(=O)NCCC2=CCCCC2)cc1	1.0	9.1*	0.9	-10.1	0.3
COc1ccc(NS(=O)(=O)c2cc(NC(=O)c3cnc(C)cn3)ccc2N2CCCC2)cc1	-11.6	-0.1	29.7	-5.8	.
Cc1cc(Br)cn2c(Cc3cccc(Cl)c3)c(-c3ccco3)nc12	24.2	-0.1	25.5	15.9	.
O=C(CSc1nc2ccccc2c(=O)n1CCCN1CCOCC1)Nc1cccc(S(=O)(=O)N2CCCCCC2)c1	-2.4	0.5	7.7	1.8	.
O=C(CCN1N=C(c2ccccc2)CCC1=O)NC1CCCC1	5.4	3.0*	-4.1	2.5	-1.1
CCc1cc(CNC(=O)c2ccc3nc(Cc4ccc(OC)c(OC)c4)oc3c2)on1	1.7	8.2*	-3.6	-4.1	2.4
O=C(Nc1ccccc1[N+](=O)[O-])NC1CCCCN(Cc2ccc(Cl)cc2)C1=O (stereo not drawn)	0.8	.	.	0.9	.
CCN(CC)C(=O)CC[C@H]1CC[C@]2(CCCN(C(=O)C3CCCC3)C2)O1	0.4	.	.	-5.2	.
CCn1c(=N)n(CC(=O)c2ccc(Cl)c(Cl)c2)c2ccccc21	-14.1	8.0*	0.8	-5.5	9.1*
C/C(=N/NC(=O)C(O)(c1ccccc1)c1ccccc1)c1ccc([N+](=O)[O-])o1	-4.3	8.2*	14.0	3.9	3.7*
CN(C)CCCNC(=O)C[C@H]1C[C@H](C(=O)N2CCOCC2)[C@@]2(C)c3[nH]c4ccc(Cl)cc4c3CCN2C1=O	1.1	5.2*	-8.8	2.9	-1.1
C=CCn1c(=N)n(CC(=O)c2ccc(Cl)cc2)c2ccccc21	-12.2	6.7*	-2.9	-7.8	6.3*
O=C(Nc1cccc(Cl)c1)C1=Cc2cc(Cl)ccc2OC1	4.3	0.2	23.7	-4.2	.
CCCCc1ccc(NC(=O)C(=O)NCCN2CCN(Cc3ccc([N+](=O)[O-])cc3)CC2)cc1	-2.6	6.6*	4.6	0.4	0.1
C=CCNC(=S)N/N=C/c1ccc(OCc2ccccc2Cl)cc1	-9.8	6.5*	10.1	2.5	-0.2
CCOC(=O)CC[C@@]1(C(=O)OCC)C[C@@H](CC(=O)NCCc2ccccc2OC)C(=O)N2CCCC=C21	0.7	.	.	-3.1	.
C/C(=N\Nc1ncc(Cl)cc1Cl)c1ccc2c(c1)OCO2	0.9	12.7*	4.6	-3.2	-0.7
